Source: PubChem BioAssay
AMA1 RON2 block: qHTS for Inhibitors of AMA1-RON; Towards Development of Antimalarial Drug Lead: Primary Screen. Potency, µM (highest dose often 58.2 µM), inactives show top-dose activity change, negative = inhibition, most hits filed as inhibitors. Plasmodium falciparum AMA1 (3D7) - RON2 peptide interaction. 360,000 tested, 0.2% active. AlphaScreen AMA1-biotinylated RON2 peptide binding;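 also: potency is read from the fitted curve at half-maximal effect; 0% = vehicle wells and -100% = peptide control; nearly all actives have a fitted effect of over 45% in size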
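AMA1 (3D7) with his tag at 25 nM final met compounds first, then biotinylated RON2 peptide at 25 nM; detection used donor plus acceptor beads, 10 µg/mL apiece, read by AlphaScreen after 30 min at room temperature.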
AmpC no deterg: qHTS Inhibitors of AmpC Beta-Lactamase (assay without detergent) | AmpC nitrocefin hydrolysis, absorbance 480 nm, 0.0001% Triton | Potency, µM (titrated, usually from 57.1 µM), without a hit: at the highest dose activity change, negative = inhibition, usual class: inhibitors | 330,000 tested, 0.52% active | AID 485341, 2010;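 also: potency is read from the fitted curve at half-maximal effect; plate controls were no compound for no effect and no enzyme for full effect; nearly all actives have a fitted effect of over 20% in size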
Target sequence (P00811 whole entry, looked up): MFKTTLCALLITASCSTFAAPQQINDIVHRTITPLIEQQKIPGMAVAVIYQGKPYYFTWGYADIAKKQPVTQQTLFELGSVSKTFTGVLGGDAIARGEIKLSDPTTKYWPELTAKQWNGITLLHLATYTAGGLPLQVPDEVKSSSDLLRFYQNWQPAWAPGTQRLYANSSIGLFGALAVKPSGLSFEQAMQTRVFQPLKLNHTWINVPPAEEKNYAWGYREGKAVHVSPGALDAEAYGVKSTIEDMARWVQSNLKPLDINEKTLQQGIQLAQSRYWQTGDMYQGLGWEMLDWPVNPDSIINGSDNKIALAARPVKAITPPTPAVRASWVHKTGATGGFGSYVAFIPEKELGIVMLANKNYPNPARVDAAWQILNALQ
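AmpC (5.3 nM in the dispensed reagent) in 20 mM phosphate pH 7.0 with 0.01% (detergent screen) or 0.0001% Triton X-100 was preincubated with compounds for 15 min at room temperature. Nitrocefin was then added from an 800 uM solution, and hydrolysis was followed at 480 nm.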
AmpC detergent: qHTS Inhibitors of AmpC Beta-Lactamase (assay with detergent); Potency, µM (series often up to 114 µM), without a hit: at the highest dose activity change, negative = inhibition, usual class: inhibitors; 370,000 tested, 0.041% active; AID 485294, 2010; P00811; AmpC hydrolysis of nitrocefin, absorbance 480 nm, 0.01% Triton;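 also: potency is read from the fitted curve at half-maximal effect; 0% = no-compound wells and -100% = no-enzyme wells; nearly all actives have a fitted effect of over 25% in size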
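AmpC (5.3 nM in the dispensed reagent) in 20 mM phosphate pH 7.0 with 0.01% (detergent screen) or 0.0001% Triton X-100 was preincubated with compounds for 15 min at room temperature. Nitrocefin was then added from an 800 uM solution, and hydrolysis was followed at 480 nm.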
Shiga inhibitor: A qHTS for Small Molecule Inhibitors of Shiga Toxin | Vero cells, Shiga toxin protein synthesis inhibition reporter | 290,000 tested, 9.2% active | inhibition, % at 38.7 µM; in the data active = inhibition mostly above about 28%, no sharp cut-off; inactive = mostly below about 43%; also: 0% is about no effect
Cycloheximide cs: Cycloheximide Counterscreen for Small Molecule Inhibitors of Shiga Toxin. cell reporter, cycloheximide protein synthesis inhibition counterscreen. max response, %. 300,000 tested, 12% active. AID 2314, 2010; in the data active = max response mostly above about 13%, no sharp cut-off; inactive = mostly below about 14%; also: read at 38.3 µM for the half of the compounds with a filed dose; 0% is about no effect
SARS PLpro yeast: qHTS of Yeast-based Assay for SARS-CoV PLP | S. cerevisiae expressing SARS-CoV PLpro, growth rescue | Potency, µM (highest dose often 32.9 µM), without a hit: at the highest dose activity, positive = growth rescue, most hits filed as activators | 330,000 tested, 0.19% active; calls by dose curve; also: potency is read from the fitted curve at half-maximal effect; 0% is about no effect; nearly all actives have a fitted effect of over 55% in size
The depositor's hits bear a star. Only a selection was taken, and hits are over-represented in it overall. Unless noted, calls follow the shape of the dose curve; as a rule, active = well fitted curve in the direction sought with a large enough effect; inconclusive = small, poorly fitted or top-dose-only effect, or another doubt; inactive = no such curve, though single readings can be large; an effect the other way counts as inactive or inconclusive.

For CCN(CC(=O)Nc1ccccc1C(F)(F)F)C(=O)Cc1ccccc1 the results were AMA1 RON2 block 12%, AmpC no deterg 9%, AmpC detergent -3%, Shiga inhibitor 30, Cycloheximide cs 6 and SARS PLpro yeast 11%.
Screening Cc1ccc(C(=O)Nc2ccc(C(=O)OCc3cc(=O)n4nc(C5CC5)sc4n3)cc2)cc1 returned AmpC detergent 8%.
Cc1ccc(-n2ncc(C(=O)NCCCN3CCN(c4cccc(Cl)c4)CC3)c2-n2cccc2)cc1 was read as AmpC detergent 29%.
Screening O=C(/C=C/c1c(Cl)nc2ccccn12)Nc1ccc(F)cc1 returned AMA1 RON2 block -11%, AmpC no deterg inconclusive, AmpC detergent 0%, Shiga inhibitor 12, Cycloheximide cs 15* and SARS PLpro yeast -2%.
O=c1[nH]c(=S)[nH]c(O)c1N=Nc1ccc(-c2ccccc2)cc1[N+](=O)[O-] was read as AmpC no deterg -51%, AmpC detergent -1%, Shiga inhibitor 58*, Cycloheximide cs 17* and SARS PLpro yeast -5%.
Screening CCn1c(SCC(=O)Nc2ccc3c(c2)OCO3)nc2c(c1=O)SC(C)C2 (centres undefined) returned AMA1 RON2 block -1%, AmpC no deterg 2.8µM*, AmpC detergent -1%, Shiga inhibitor 9, Cycloheximide cs 6 and SARS PLpro yeast -20%.
For O=C(O)/C(=C\c1ccccc1)c1ccc2ccccc2c1 the results were AMA1 RON2 block -10%.
`c1ccc(CCNc2ncnc3ccccc23)cc1` gave AMA1 RON2 block 8%, AmpC no deterg -19%, AmpC detergent -8%, Shiga inhibitor 57, Cycloheximide cs 49* and SARS PLpro yeast -2%.
Screening c1ccc(-c2cn3nc(-c4ccccc4)sc3n2)cc1 returned AMA1 RON2 block 15%.
`OC1CCN(Cc2ccc(OCc3ccccc3)cc2)CC1` gave AMA1 RON2 block -11%, AmpC no deterg -10%, AmpC detergent inconclusive, Cycloheximide cs 19* and SARS PLpro yeast 6%.
Screening CCOC(=O)C1CCN(C(=O)c2cc(S(=O)(=O)N3CCCCC3)ccc2C)CC1 returned AMA1 RON2 block -1%, AmpC no deterg 63%, AmpC detergent 4%, Shiga inhibitor -13, Cycloheximide cs -1 and SARS PLpro yeast 0%.
For CCOc1ccc2nc(NC(=O)CCC(=O)c3cccs3)sc2c1 the results were AMA1 RON2 block 3%, AmpC no deterg -35%, AmpC detergent -2%, Shiga inhibitor 87*, Cycloheximide cs 30* and SARS PLpro yeast -7%.
For CCOC(=O)c1ccc(NC(=O)CC2SCCNC2=O)cc1 (centres undefined) the results were AMA1 RON2 block 0%, AmpC no deterg -16%, AmpC detergent inconclusive, Shiga inhibitor 96*, Cycloheximide cs 38* and SARS PLpro yeast -4%.
Cc1ccc(N2CCOCC2)c2c1C(=O)c1ccccc1C2=O was read as AMA1 RON2 block 14µM*, AmpC no deterg 120%, AmpC detergent 3%, Shiga inhibitor -13, Cycloheximide cs 3 and SARS PLpro yeast -16%.
`COc1ccc(NC(=O)c2cc3ccccc3[nH]2)cc1` gave AMA1 RON2 block 15%, AmpC no deterg -3%, AmpC detergent -5%, Shiga inhibitor 64*, Cycloheximide cs 40* and SARS PLpro yeast 1%.
`O=C(Nc1cccs1)N1CCN(c2ncccn2)CC1` gave AMA1 RON2 block -3%, AmpC no deterg -13%, AmpC detergent -6%, Shiga inhibitor 2, Cycloheximide cs 15 and SARS PLpro yeast -1%.
`O=[N+]([O-])c1ccc(CS(=O)c2ccccc2)cc1` (centres undefined) gave AMA1 RON2 block 4%.
